These results are taken from PubChem BioAssay (NCI).

Compounds without any hit were thinned out: in the full panel of roughly 83,000, 20% have a hit.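 Results are percent growth after 48 hours of single-concentration exposure. 100 means growth as in untreated cells, lower positive values show inhibition; negative values down to -100 show cell death.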 A number with no mark means an inactive call. Calls of active or inactive are those of the source. The calls were made as follows: active = growth percent below 10; inactive = the rest. Where a SMILES comes first, the peptide text is derived from it. Bridges are numbered along the chain shown (N, C = ends). [ ]: non-standard residue; d: D form. The star is where a group is joined. ξ: configuration not given here. ξNMePhe(4-NMe2) = CNC(Cc1ccc(N(C)C)cc1)C(=O)O; Picolinoyl(3-OH) = O=C(c1ncccc1O)*; ξPip(4-oxo) = O=C1CCNC(C(=O)O)C1; Phg = N[CH](C(=O)O)c1ccccc1; Abu = CC[CH](N)C(=O)O

Among the test systems are NCI-H23 lung; NCI-H226 lung; NCI-H322M lung; HOP-62 NSCLC; NCI-H460 lung; HOP-92 NSCLC; NCI-H522 lung; A549/ATCC NSCLC; 786-0 renal; COLO 205 colon; DU-145 prostate; K-562 leukemia; MALME-3M melanoma; MDA-MB-231 breast; RXF 393 renal; SF-268 CNS; SF-295 CNS; SF-539 CNS; UACC-257 melanoma; M14 melanoma.
Assay in all cases: NCI-60 one-dose screen, 48 h (100 = growth as untreated, 0 = no growth, -100 = all killed)
Holding throughout (conditions): 10 µM

Turning to `Oc1ccccc1-c1nnco1`, the growth was 94.9% with NCI-H23 lung; 93.1% with NCI-H226 lung; 89.9% in the experiment with NCI-H322M lung; 81.5% with HOP-62 NSCLC; 104% in the experiment with NCI-H460 lung; 97% in the experiment on HOP-92 NSCLC. The growth in the experiment with NCI-H522 lung is 91%; in the experiment on A549/ATCC NSCLC, 98.9%; in the experiment on 786-0 renal, 90.6%; with COLO 205 colon, 103%; in the experiment on DU-145 prostate, 99.7%; in the experiment with K-562 leukemia, 75.4%. The growth was 96.2% in the experiment with MALME-3M melanoma; 84.4% with MDA-MB-231 breast; 74% in the experiment with RXF 393 renal; 65.4% with SF-268 CNS; 112% with SF-295 CNS; 89.9% in the experiment on SF-539 CNS. In addition, in the experiment with UACC-257 melanoma, the growth was 97.3%.

For the compound `CCC1NC(=O)C(NC(=O)c2ncccc2O)C(C)OC(=O)C(c2ccccc2)NC(=O)C2CC(=O)CCN2C(=O)C(Cc2ccc(N(C)C)cc2)N(C)C(=O)C2CCCN2C1=O` (stereo not given) (tested in a mixture with another compound) ({Picolinoyl(3-OH)}-T[Abu]P[ξNMePhe(4-NMe2)][ξPip(4-oxo)][Phg]; ester 1-C; configuration not given here), the growth is 19.7% with NCI-H23 lung; 56.7% in the experiment with NCI-H226 lung; 87.2% in the experiment with NCI-H322M lung; 87.7% with HOP-62 NSCLC; 26.2% in the experiment on NCI-H460 lung; 53.8% in the experiment on HOP-92 NSCLC. Further, the growth was 66% with NCI-H522 lung; 28.1% in the experiment with A549/ATCC NSCLC; 67.4% in the experiment with 786-0 renal; 27% with COLO 205 colon; 46.9% with DU-145 prostate; 38.3% in the experiment with K-562 leukemia. Moreover, the growth was 55.4% with MALME-3M melanoma; 58.6% with MDA-MB-231 breast; 27.6% in the experiment on RXF 393 renal; 79.8% in the experiment with SF-268 CNS; 20.7% in the experiment on SF-295 CNS; 64.2% with SF-539 CNS. Moreover, the growth in the experiment with UACC-257 melanoma was 70.6%.

As for `O=[N+]([O-])c1ccc(/C=C/C=C/c2ccccc2)c(Cl)c1`, the growth in the experiment on NCI-H23 lung is 89.8%; with NCI-H226 lung, 102%; with NCI-H322M lung, 96.4%; in the experiment with HOP-62 NSCLC it was 105%; with NCI-H460 lung, 84.5%; with HOP-92 NSCLC it was 84.4%. The growth in the experiment with NCI-H522 lung was 80.9%; with A549/ATCC NSCLC it was 89.8%; with 786-0 renal, 95.6%; with COLO 205 colon it was 119%; in the experiment on DU-145 prostate, 109%; in the experiment with K-562 leukemia it was 91.8%. Further, the growth in the experiment with MALME-3M melanoma was 116%; with MDA-MB-231 breast, 89.6%; in the experiment with RXF 393 renal, 103%; with SF-268 CNS, 111%; in the experiment with SF-295 CNS, 98.7%; in the experiment with SF-539 CNS, 99%. Also, the growth is 95.1% with UACC-257 melanoma and 106% in the experiment with M14 melanoma.

Regarding `CCOC(=O)CCCS(C)(=O)=O`, the growth in the experiment on NCI-H23 lung is 98.6%; with NCI-H226 lung it was 109%; in the experiment with NCI-H322M lung it was 120%; with HOP-62 NSCLC, 102%; in the experiment on NCI-H460 lung, 110%; with HOP-92 NSCLC, 87%. Moreover, the growth in the experiment with NCI-H522 lung is 109%; with A549/ATCC NSCLC, 109%; in the experiment with 786-0 renal it was 110%; with COLO 205 colon, 110%; in the experiment on DU-145 prostate it was 117%; in the experiment with K-562 leukemia, 113%. For the same compound, the growth in the experiment with MALME-3M melanoma was 105%; in the experiment with MDA-MB-231 breast it was 99%; with RXF 393 renal, 113%; in the experiment on SF-268 CNS, 108%; in the experiment on SF-295 CNS it was 117%; in the experiment on SF-539 CNS, 97.7%. Also, in the experiment on UACC-257 melanoma, the growth is 108%.

On to `[O-][N+](=Nc1cccc(Cl)c1)c1cccc(Cl)c1`, for which the growth with NCI-H23 lung was 94.5%; in the experiment on NCI-H226 lung, 114%; in the experiment on NCI-H322M lung it was 95.9%; with HOP-62 NSCLC it was 107%; in the experiment with NCI-H460 lung it was 99%; in the experiment with HOP-92 NSCLC, 94.1%. For the same compound, the growth in the experiment on NCI-H522 lung is 148%; in the experiment on A549/ATCC NSCLC, 95.1%; with 786-0 renal, 109%; with COLO 205 colon, 116%; with DU-145 prostate it was 108%; with K-562 leukemia it was 133%. Besides, the growth was 101% in the experiment on MALME-3M melanoma; 102% with MDA-MB-231 breast; 102% with RXF 393 renal; 110% in the experiment with SF-268 CNS; 104% with SF-295 CNS; 92.8% in the experiment with SF-539 CNS. The growth is 117% with UACC-257 melanoma and 96.4% in the experiment with M14 melanoma.

In the case of `CCOC(=O)c1[nH]c(C)c(C(=O)O)c1C`, the growth in the experiment with NCI-H23 lung was 109%; in the experiment on NCI-H226 lung, 101%; in the experiment with NCI-H322M lung, 91.8%; in the experiment with HOP-62 NSCLC it was 111%; with NCI-H460 lung, 110%; in the experiment on HOP-92 NSCLC, 104%. Moreover, the growth with NCI-H522 lung was 90.4%; with A549/ATCC NSCLC it was 76.2%; with 786-0 renal, 110%; in the experiment on COLO 205 colon, 112%; in the experiment on DU-145 prostate it was 114%; in the experiment on K-562 leukemia it was 102%. Besides, the growth in the experiment with MALME-3M melanoma was 122%; in the experiment on MDA-MB-231 breast it was 107%; with RXF 393 renal it was 115%; with SF-268 CNS, 105%; in the experiment with SF-295 CNS, 122%; in the experiment with SF-539 CNS it was 105%. The growth was 111% in the experiment on UACC-257 melanoma and 124% in the experiment with M14 melanoma.

Consider `O=c1c2ccccc2c(Br)c(Br)c2ccccc12`, for which the growth in the experiment on NCI-H23 lung was 78.1%; in the experiment with NCI-H226 lung, 74.2%; in the experiment with NCI-H322M lung, 119%; with HOP-62 NSCLC, 112%; in the experiment with NCI-H460 lung it was 116%; with HOP-92 NSCLC, 83.7%. Further, the growth was -33.9% (active) with NCI-H522 lung; 95.1% in the experiment with A549/ATCC NSCLC; 84.3% with 786-0 renal; 55% with COLO 205 colon; 114% in the experiment on DU-145 prostate; 52.6% with K-562 leukemia. The growth in the experiment on MALME-3M melanoma is 94.7%; in the experiment with MDA-MB-231 breast, 115%; in the experiment with RXF 393 renal, 48%; in the experiment on SF-268 CNS it was 110%; in the experiment on SF-295 CNS, 99.4%; in the experiment on SF-539 CNS, 98.6%. Besides, the growth in the experiment on UACC-257 melanoma was 66.2%; with M14 melanoma it was 5.89% (active).

For `CN(C)c1ccc2oc(=O)c3ccccc3c2c1`, the growth in the experiment with NCI-H23 lung is 98.3%; in the experiment with NCI-H226 lung, 81.3%; with NCI-H322M lung it was 94.8%; in the experiment on HOP-62 NSCLC it was 78%; in the experiment on NCI-H460 lung it was 97.3%; in the experiment with HOP-92 NSCLC, 68.3%. For the same compound, the growth in the experiment with NCI-H522 lung is 97.1%; in the experiment on A549/ATCC NSCLC it was 105%; with 786-0 renal, 79.5%; in the experiment on COLO 205 colon it was 119%; with DU-145 prostate it was 105%; with K-562 leukemia, 109%. Further, the growth with MALME-3M melanoma was 97.6%; with MDA-MB-231 breast it was 77.6%; in the experiment with RXF 393 renal, 106%; with SF-268 CNS, 100%; in the experiment on SF-295 CNS, 102%; in the experiment on SF-539 CNS, 80.4%. The growth in the experiment with UACC-257 melanoma was 106%.

For `CCOc1ccccc1/C=N/Nc1nc2ccccc2o1`, the growth in the experiment with NCI-H23 lung is 91.8%; in the experiment on NCI-H226 lung it was 103%; in the experiment with NCI-H322M lung, 113%; in the experiment on HOP-62 NSCLC it was 97.2%; in the experiment with NCI-H460 lung, 102%; in the experiment with HOP-92 NSCLC, 87.9%. Moreover, the growth in the experiment on NCI-H522 lung was 110%; in the experiment on A549/ATCC NSCLC, 98.6%; in the experiment on 786-0 renal it was 116%; in the experiment with COLO 205 colon, 121%; in the experiment on DU-145 prostate it was 110%; in the experiment on K-562 leukemia, 95.7%. The growth is 97.5% in the experiment with MALME-3M melanoma; 82.8% in the experiment on MDA-MB-231 breast; 112% with RXF 393 renal; 108% in the experiment with SF-268 CNS; 108% in the experiment with SF-295 CNS; 104% with SF-539 CNS. In addition, in the experiment on UACC-257 melanoma, the growth was 113%.
